{"source": "PubChem BioAssay AID1259421", "about": "(Broad Institute, 2018)", "note": "Values joined by “and” are separate entries in the source; they are usually repeats but may differ in a detail not shown here. Identical values can stand only once. The campaign covered roughly 6,400 compounds. About 610 (9.5%) were called active. Cut-off read from the data, not from the text of the source: active = activity change below about -70%; inconclusive = no clear call, values can overlap the other calls; inactive = above that. The entries come from a sample that favours actives as a whole. A structure can be active in one record and inactive in another."}
{"assay": "T. gondii ME49Luc in HeLa cells, luciferase assay, 72 h, no IFN-y (AID 1259421)", "conditions": "stronger effect = lower value, concentration not given here"}
{"smiles": "C=CC(=O)Nc1cc2c(Nc3ccc(F)c(Cl)c3)ncnc2cc1C#CC(C)(C)N1CCN(C)CC1", "activity change, negative = inhibition": "-57.7% (inactive)"}
{"smiles": "COC(=O)Nc1nc2ccc(SC(C)C)cc2[nH]1", "activity change, negative = inhibition": "-47% (inactive) and -32.6% (inactive)"}
{"smiles": "Cc1oc(=O)oc1COC(=O)C1=C([C@H]2CCCO2)S[C@@H]2[C@@H]([C@@H](C)O)C(=O)N12", "activity change, negative = inhibition": "16.9% (inactive)"}
{"smiles": "C=C1C(=C/C=C2\\CCC[C@]3(C)[C@@H]([C@H](C)/C=C/[C@@H](O)C4CC4)CC[C@@H]23)C[C@@H](O)C[C@@H]1O", "activity change, negative = inhibition": "12.8% (inactive)"}
{"smiles": "O=C(N/N=C/c1ccc([N+](=O)[O-])o1)c1ccc(O)cc1", "activity change, negative = inhibition": "-85.5% (active)"}
{"smiles": "CC[C@H](CO)Nc1nc(NCc2ccc(-c3ccccn3)cc2)c2ncn(C(C)C)c2n1", "activity change, negative = inhibition": "-75.6% (active)"}
{"smiles": "CCCCCC/C=C\\CCCCCCCc1cccc(O)c1C(=O)O", "activity change, negative = inhibition": "6.32% (inactive)"}
{"smiles": "Cc1cc(Cl)ccc1OCCCC(=O)NO", "activity change, negative = inhibition": "-90% (active)"}
{"smiles": "Cc1[nH]c(/C=C2\\C(=O)Nc3ccc(S(=O)(=O)Cc4c(Cl)cccc4Cl)cc32)c(C)c1C(=O)N1CCC[C@@H]1CN1CCCC1", "activity change, negative = inhibition": "-78.2% (active) and -84% (active) and -67.3% (inactive)"}
{"smiles": "CO/N=C(\\C(=O)N[C@@H]1C(=O)N2C(C(=O)O)=C(C[n+]3ccn4ncccc43)CS[C@H]12)c1nsc(N)n1", "activity change, negative = inhibition": "12% (inactive)"}
{"smiles": "O=C(c1ccc(OCCN2CCCCC2)cc1)c1c(-c2ccc(O)cc2)sc2cc(O)ccc12", "activity change, negative = inhibition": "-9.78% (inactive) and -5.73% (inactive)"}
{"smiles": "COc1ccc(C(=O)c2ccc(O)cc2)c(O)c1O", "activity change, negative = inhibition": "-0.363% (inactive)"}
{"smiles": "CS(=O)(=O)c1cccc(CNc2nc(Nc3ccc4c(c3)CCC(=O)N4)ncc2C(F)(F)F)c1", "activity change, negative = inhibition": "-29.4% (inactive)"}
{"smiles": "C[C@@H]1O[C@@H](Oc2c(-c3cc(O)c(O)c(O)c3)oc3cc(O)cc(O)c3c2=O)[C@@H](O)[C@H](O)[C@H]1O", "activity change, negative = inhibition": "8.81% (inactive)"}
{"smiles": "COC(=O)N(C)c1c(N)nc(-c2nn(Cc3ccccc3F)c3ncccc23)nc1N", "activity change, negative = inhibition": "2.65% (inactive)"}
{"smiles": "C=C1/C(=C\\C=C2/CCC[C@]3(C)[C@@H]([C@H](C)/C=C/[C@H](C)C(C)(C)O)CC[C@@H]23)C[C@@H](O)C[C@@H]1O", "activity change, negative = inhibition": "13.5% (inactive)"}
{"smiles": "CCOC(=O)[C@H](CCc1ccccc1)N[C@H]1CCCN2CCC[C@H](C(=O)O)N2C1=O", "activity change, negative = inhibition": "-4.74% (inactive)"}
{"smiles": "CCN(CC)CCN(Cc1ccc(-c2ccc(C(F)(F)F)cc2)cc1)C(=O)Cn1c(SCc2ccc(F)cc2)nc(=O)c2c1CCC2", "activity change, negative = inhibition": "-77.9% (active)"}
{"smiles": "CCO[C@H]1OC(=O)C[C@@H]1NC(=O)[C@@H]1CCCN1C(=O)[C@@H](NC(=O)c1ccc(N)c(Cl)c1)C(C)(C)C", "activity change, negative = inhibition": "3.07% (inactive)"}
{"smiles": "COc1ccc(C(=O)NCc2ccc(OCCN(C)C)cc2)cc1OC", "activity change, negative = inhibition": "-2.71% (inactive)"}
{"smiles": "COC(=O)C[C@](O)(CCCC(C)(C)O)C(=O)O[C@@H]1C(OC)=C[C@]23CCCN2CCc2cc4c(cc2[C@H]13)OCO4", "activity change, negative = inhibition": "-83.4% (active) and -83.9% (active) and -85.7% (active)"}
{"smiles": "COc1cc([C@@H]2c3cc4c(cc3[C@H](O)[C@H]3COC(=O)[C@H]23)OCO4)cc(OC)c1OC", "activity change, negative = inhibition": "-64.9% (inactive)"}
{"smiles": "O=c1[nH]c2cc([N+](=O)[O-])c([N+](=O)[O-])cc2[nH]c1=O", "activity change, negative = inhibition": "17.4% (inactive) and 5.82% (inactive) and 4.72% (inactive)"}
{"smiles": "C[C@H]1COc2c(C3(N)CC3)c(F)cc3c(=O)c(C(=O)O)cn1c23", "activity change, negative = inhibition": "14.1% (inactive)"}
{"smiles": "O=C(/C=C/c1cccc(S(=O)(=O)Nc2ccccc2)c1)NO", "activity change, negative = inhibition": "-80.9% (active)"}
{"smiles": "O=c1cc[nH]c2cc(Cl)ccc12", "activity change, negative = inhibition": "10.2% (inactive)"}
{"smiles": "C/C=N/N(C)C=O", "activity change, negative = inhibition": "3.01% (inactive)"}
{"smiles": "c1cncc(CN2CCC(n3ncc4c(N5CCOCC5)nc(-c5ccc6[nH]ccc6c5)nc43)CC2)c1", "activity change, negative = inhibition": "-77.6% (active)"}
{"smiles": "Cc1cc(OCCCS(C)(=O)=O)cc(C)c1-c1cccc(COc2ccc3c(c2)OC[C@H]3CC(=O)O)c1", "activity change, negative = inhibition": "15.8% (inactive)"}
{"smiles": "CCN(CC)CC(=O)Oc1ccc(NC(C)=O)cc1", "activity change, negative = inhibition": "7.5% (inactive)"}
{"smiles": "NC(Cn1ccc(=O)n(Cc2ccccc2C(=O)O)c1=O)C(=O)O", "note": "(stereo unspecified)", "activity change, negative = inhibition": "7.15% (inactive)"}
{"smiles": "CN(C)C/C=C/C(=O)Nc1cc2c(Nc3ccc(F)c(Cl)c3)ncnc2cc1O[C@H]1CCOC1", "activity change, negative = inhibition": "-87.8% (active)"}
{"smiles": "C=CC(=O)Nc1ccc(OC)cc1", "activity change, negative = inhibition": "7.75% (inactive)"}
{"smiles": "CN(C)c1ccc(O)c2c1C[C@H]1C[C@H]3[C@H](N(C)C)C(=O)C(C(N)=O)C(=O)[C@@]3(O)C(=O)C1C2=O", "note": "(stereo partly specified)", "activity change, negative = inhibition": "-2.37% (inactive) and -2.12% (inactive)"}
{"smiles": "CC(C)(N)C(=O)N[C@H](COCc1ccccc1)C(=O)N1CCC2(CC1)CN(S(C)(=O)=O)c1ccccc12", "activity change, negative = inhibition": "5.12% (inactive)"}
{"smiles": "COc1cc([C@@H]2[C@H]3CO[C@@]4(O)C(=O)[C@@H]2C=C([C@H]2Oc5cc(O)cc(O)c5C(=O)[C@@H]2O)[C@@H]34)ccc1O", "activity change, negative = inhibition": "-0.383% (inactive)"}
{"smiles": "C=CC(=O)Nc1cc(Nc2nccc(-c3cn(C)c4ccccc34)n2)c(OC)cc1N(C)CCN(C)C", "activity change, negative = inhibition": "-63.1% (inactive)"}
{"smiles": "Nc1ccncc1N", "activity change, negative = inhibition": "-3.18% (inactive)"}
{"smiles": "C=C[C@@](C)(/C=C/c1ccc(O)cc1)CCC=C(C)C", "activity change, negative = inhibition": "11.8% (inactive)"}
{"smiles": "NC(=O)CCC1NC(=O)C(Cc2ccccc2)NC(=O)C(Cc2ccc(O)cc2)NC(=O)CCSSCC(C(=O)N2CCCC2C(=O)NC(CCCN=C(N)N)C(=O)NCC(N)=O)NC(=O)C(CC(N)=O)NC1=O", "note": "(stereo unspecified)", "activity change, negative = inhibition": "7.89% (inactive)"}
{"smiles": "C1=C(CN2CCOCC2)COc2c1cccc2OCC1CNCCO1", "note": "(stereo unspecified)", "activity change, negative = inhibition": "2.39% (inactive)"}
